Data reported in PMC4336329 (PLoS ONE, 2015).
Screen size: about 310,000 compounds; about 14,000 (4.5%) showed an effect of 50% or more. Effects have a minus sign here. This excerpt belongs to a sample that is enriched for strong results.

What follows are molecules tested against human ether-à-go-go-related gene (hERG) potassium channel (human, UniProt Q12809) (assay: primary screen, population patch clamp on CHO cells stably expressing hERG; higher = less effect of the substance).
Method: Briefly, Chinese hamster ovary (CHO) cells stably expressing the hERG channel were dislodged from tissue culture flasks and dispensed into PPC plates. […] During the recording, background leak currents were estimated by a 100 ms step to -80 mV from an initial holding potential of -70 mV and subtracted from the subsequent current measurement. The campaign was conducted in two phases using slight differences in recording protocol. In the first phase, the initial voltage pulse used a 100 ms step to -30 mV from a holding potential of -70 mV, a 2 s conditioning step to +25 mV, and a 2 s test step to -30 mV. During the second phase of the screen, the potential during the conditioning step was raised to +45 mV. In both phases of the campaign, a secondary voltage pulse was applied using the same parameters as the second phase initial pulse. The initial and secondary pulses were applied in the absence of compound, and upon application of 1 μM and 10 μM test concentrations. […]
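Also: peak tail current of the secondary pulse compared with the same well before compound.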

Chain of human ether-à-go-go-related gene (hERG) potassium channel (Q12809 whole entry, looked up): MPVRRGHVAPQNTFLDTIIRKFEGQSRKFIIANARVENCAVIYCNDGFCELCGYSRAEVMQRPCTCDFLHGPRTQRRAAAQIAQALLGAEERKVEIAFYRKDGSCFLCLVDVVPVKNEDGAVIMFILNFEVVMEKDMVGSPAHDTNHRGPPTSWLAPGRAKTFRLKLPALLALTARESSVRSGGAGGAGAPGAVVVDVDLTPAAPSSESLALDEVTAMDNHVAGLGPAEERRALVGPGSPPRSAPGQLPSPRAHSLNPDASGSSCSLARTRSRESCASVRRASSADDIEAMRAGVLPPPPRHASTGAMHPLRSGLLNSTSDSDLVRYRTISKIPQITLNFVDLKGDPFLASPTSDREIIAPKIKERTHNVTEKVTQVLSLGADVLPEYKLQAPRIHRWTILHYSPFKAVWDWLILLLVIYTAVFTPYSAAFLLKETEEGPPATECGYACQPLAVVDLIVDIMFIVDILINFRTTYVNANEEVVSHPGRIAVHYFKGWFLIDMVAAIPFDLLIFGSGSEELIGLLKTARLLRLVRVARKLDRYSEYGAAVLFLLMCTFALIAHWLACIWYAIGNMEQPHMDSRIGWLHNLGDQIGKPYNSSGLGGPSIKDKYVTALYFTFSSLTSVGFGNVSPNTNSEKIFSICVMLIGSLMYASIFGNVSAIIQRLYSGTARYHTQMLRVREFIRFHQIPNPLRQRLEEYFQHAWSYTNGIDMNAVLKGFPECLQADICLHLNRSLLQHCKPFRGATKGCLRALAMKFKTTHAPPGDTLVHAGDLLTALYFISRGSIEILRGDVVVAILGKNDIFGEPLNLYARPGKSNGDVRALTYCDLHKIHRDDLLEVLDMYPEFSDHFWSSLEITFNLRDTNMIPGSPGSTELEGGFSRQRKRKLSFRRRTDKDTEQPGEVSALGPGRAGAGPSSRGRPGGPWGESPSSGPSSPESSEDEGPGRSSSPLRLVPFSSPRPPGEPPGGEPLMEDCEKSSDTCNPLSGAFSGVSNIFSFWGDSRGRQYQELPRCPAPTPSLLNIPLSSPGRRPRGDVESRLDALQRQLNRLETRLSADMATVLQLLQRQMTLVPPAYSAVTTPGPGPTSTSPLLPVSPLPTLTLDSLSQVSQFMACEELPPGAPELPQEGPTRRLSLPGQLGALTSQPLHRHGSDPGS

SMILES	hERG current change (%, negative = inhibition) at 10uM [%]
COc1ccc(-n2ncc3c2CC(C)(C)CC3NC(=O)CCn2cncn2)cc1 (centres unmarked)	-42.2
COC(=O)CCCCCCCCCC[N+]1(C)CCCCC1.[I-]	-0.248
Fc1ccc(CN2CCCCCCC2)cc1F	-24
O=[N+]([O-])c1ccc(N2CCN(C(=S)Nc3ccc(F)cc3F)CC2)cc1	-18.5
O=C(c1ccccc1Cc1ccccc1)N1CCN(S(=O)(=O)c2ccccc2)CC1	-6.88
COc1cc(Cl)c(C)cc1NC(=O)c1ccccc1NC(=O)CN1CCOCC1	-58.7
CC(C)Cn1nc(-c2ccccc2)c2ccccc2c1=O	20.1
O=C(NC(=S)N(Cc1ccccc1)Cc1ccccc1)c1ccccc1F	18.5
COc1ccc(C(=O)/C=C/N(C)C)cc1OC	7.92
CCOc1cc(CN2CCCCCC2)ccc1OC	-3.28
COc1ccc(C(=O)NCc2nnc(SCC(=O)Nc3cccc(OC)c3)o2)cc1	-1.25
COCCCNC(=O)CNC(=O)c1nn(-c2ccc(OC)c(Cl)c2)c(=O)c2ccccc12	8.9
CCCn1c(SCC(=O)NC2CCCCC2)nnc1-c1ccco1	-20.3
COC(=O)c1ccccc1S(=O)(=O)Nc1ccc(OC)nc1	-0.17
Oc1cccnc1Sc1cccc(C(F)(F)F)c1	18.6
COC(=O)c1cccc(N(C(=O)CNC(=O)c2ccco2)C(C(=O)NC2CCCC2)c2ccco2)c1 (centres unmarked)	6.89
CNC(=O)/C(=C\c1ccc2c(c1)OCO2)NC(=O)c1ccc(Br)cc1	-56.5
Cc1nc2scc(-c3cccs3)c2c(=O)n1CC(=O)O	5.83
COc1cc2c(cc1OC)CN(C(=O)/C=C/c1ccc([N+](=O)[O-])cc1)CC2	-55.1
Cc1ccc(NC(=O)c2sc3ncn(CC(=O)N4CCN(c5ccccn5)CC4)c(=O)c3c2C)cc1Cl	-7.77
O=C(CCl)N=c1sccn1Cc1ccccc1Cl	-5.61
CS(=O)(=O)N1CCN(C(=O)c2cc(-c3ccncc3)nc3ccc(Cl)cc23)CC1	-12.8
COc1ccccc1-c1nnc(NC(=O)C2=COCCO2)o1	14.3
O=[N+]([O-])c1cccc(N/N=C/c2cccc(O)c2O)c1	16.7

SMILES	hERG current change (%, negative = inhibition) at 10uM [%]
COCCOC(=O)C(C#N)c1nc2ccccc2nc1N1CCN(Cc2ccccc2)CC1 (centres unmarked)	-64.3
COc1ccc(OCC(O)CN2CCCCCC2)cc1 (centres unmarked)	9.18
CC(=O)c1ccc(S(=O)(=O)NC2CC(=O)N(c3ccc(Cl)cc3)C2)cc1 (centres unmarked)	-34.8
CN(Cc1cn(-c2ccccc2)nc1-c1ccc2c(c1)OCO2)Cc1nccn1C	-16.1
O=C(Nc1cccnc1Cl)c1cc(-c2ccccc2O)on1	-5.16
COc1cccc(N(CC(=O)NC2CCCC2)C(=O)CCC(=O)Nc2cc(C)on2)c1	-16.4
O=C(COc1ccc(Cl)cc1Cl)N1CCN(C(=O)c2ccco2)CC1	20.6
O=C(CSc1nnc(-c2ccncc2)n1Cc1ccco1)N1c2ccccc2Sc2ccc(Cl)cc21	-2.92
N#Cc1ccccc1S(=O)(=O)N1CCN(C(=O)c2ccc(-n3cncn3)c([N+](=O)[O-])c2)CC1	-23.3
Cc1ccc(Cc2c(C)nc3nc(SCC(=O)NCCCN4CCCCC4)nn3c2C)cc1	-42.7
Cc1c(Cl)c([N+](=O)[O-])nn1CC(=O)N1CCCC1	-4.86
Cc1cccc(NC(=O)NCCN2CCCCC2)c1	-25
CC(OC(=O)CC1CC2CCC1C2)C(=O)Nc1ccc(C(N)=O)cc1 (centres unmarked)	-16
CC(=O)c1c(C(C)=O)c(C)n(C(c2ccccc2)c2ccccc2)c1C	-9.83
COc1ccc(/C=C/C(=O)NCCCN2CCCC2)cc1	-44.5
COc1ccc(CCn2c(=N)c(C(=O)NCC3CCCO3)cc3c(=O)n4cccc(C)c4nc32)cc1OC (centres unmarked)	-80.9
CC(C)(C)n1cnc2cc(NCc3ccc(Br)cc3)ccc21	-69.2
COc1cc(COCC(O)CN2CCN(CCN3C(=O)c4cccc5cccc(c45)C3=O)CC2)cc(OC)c1OC.Cl (centres unmarked)	-62
Cc1ccc(S(=O)(=O)NN2C(=O)/C(=C/c3ccc(C(=O)O)cc3)SC2=S)cc1	19.9
CC(C)(C)NC(=O)CSc1nnc(-c2ccco2)n1Cc1ccco1	-5.83
CN1CCC(NC(=O)NC2CCCCC2)CC1	11.9
Cc1ccc(C(=O)Nc2cccnc2N2CCN(C)CC2)cc1	-5.47
C/C(=C\c1ccccc1)CN1CCC(C(=O)N2CCCCC2)CC1.O=C(O)C(=O)O	-47.5
CCC(=NCCc1c[nH]c2ccccc12)c1c(O)n(C)c(=O)n(C)c1=O	-10.8

SMILES	hERG current change (%, negative = inhibition) at 10uM [%]
CN(Cc1nccs1)C(=O)c1ccc(OC2CCN(Cc3ccccn3)CC2)cc1	-11.5
O=C(NCC1CCCO1)c1ccc(CSCc2cccc(F)c2)o1 (centres unmarked)	-7.59
CCCCN(CC)Cc1c(C)[nH]c2ccccc2c1=O	-20.7
COc1cc(C)cc(CN2CCC(Cc3ccccc3)CC2)c1O	-52.2
Cc1ccc(S(=O)(=O)Nc2ccc3[nH]ccc3c2)cc1	-9.71
O=C1CCCC2=C1C(c1cccs1)n1nc(SCc3ccc(C(=O)O)cc3)nc1N2 (centres unmarked)	2.81
CC(=O)c1sc(NC(=O)c2cc(S(=O)(=O)N3CCOCC3)ccc2F)nc1C	-1.54
Cn1nnnc1SCC(=O)Nc1ccc(S(=O)(=O)N2CCOCC2)cc1	3.21
CCn1ccnc1CN(C)Cc1cn(-c2cc(C)ccc2C)nc1-c1ccccc1	-51.7
COc1ccc(Cl)cc1NC(=O)CNc1ccccc1CN(C)C1CCCCC1	-37.9
CCOc1ccc2nc(SCC(=O)NCc3ccco3)sc2c1	-29.8
O=C(/C=C/c1ccco1)N1CCN(c2ccccc2)CC1	-1.71
CCN(C1=NS(=O)(=O)c2ccccc21)N(CC)S(=O)(=O)c1ccc(C)cc1	19.8
CCN1CCN(c2cc(C)c3cc(NC(=O)c4ccc(Br)o4)ccc3n2)CC1	-56
Cc1ccc2c(c1)nnn2C1CCN(C(=O)Nc2ccccc2C)CC1	-22.6
CC(C)(C)C(=O)N1CCN(c2ccc([N+](=O)[O-])c(NCc3cccnc3)c2)CC1	-29.3
Cc1cccc(N2CN(Cc3cccnc3)CNC2=S)c1	-3.28
COc1ccccc1NC1=NC(C)(C)N=C(N)N1	23.2
Cc1cccc(N2CCN(C(=O)c3ccncc3)CC2)c1C	-37
O=C(Nc1cccc2ccccc12)/C(=C/c1cccc([N+](=O)[O-])c1)NC(=O)c1cccs1	-67.7
Cc1cc(-c2ccc(C)c(S(=O)(=O)N3CCN(C(=O)c4ccco4)CC3)c2)on1	-51.8
CCC(=O)Nc1cccc(NC(=S)NC(=O)c2cccs2)c1	3.59
COc1ccc(NC(=O)COC(=O)c2ccc(NS(=O)(=O)/C=C/c3ccccc3)cc2)cc1	0.149
CCCCN(CC)C(=S)Nc1ccc2nc(N3CCN(C)CC3)cc(C)c2c1	-56.3

SMILES	hERG current change (%, negative = inhibition) at 10uM [%]
C[C@]12C(=O)N(c3ccc(F)cc3)C(=O)N1[C@@H]1c3ccccc3OC[C@@H]1[C@H]2c1ccccc1	7.01
CCC(=NCCc1ccccc1)c1c(O)[nH]c(=O)[nH]c1=O	10.1
CC(C)c1ccc(NC(=O)C2CCC(CNC(=O)[C@@H]3Cc4ccccc4CN3)CC2)cc1 (some centres unmarked)	9.65
O=[N+]([O-])c1ccc(Nc2nc(NCCO)nc(N3CCCC3)n2)cc1	-58.3
CSc1ccccc1NC(=O)Cc1ccccc1	13.8
Cc1csc(NC(=O)C2CCN(S(=O)(=O)c3cccs3)CC2)n1	-27.3
Cc1nc2cc(NC(=O)NCc3ccco3)ccc2o1	9.7
CCN1CCN(c2ccc(S(=O)(=O)N3CCCCC3)cc2NC(=O)COc2ccccc2)CC1	-66.6
Cc1cc(C)n2cc(CSc3nc4cc(Cl)ccc4o3)nc2n1	-68.1
O=C(NC1CCN(Cc2ccccc2)CC1)c1ccc2c(c1)OCCCO2	-37.1
Nc1nonc1-n1nnc(C(=O)N/N=C/c2cccc(O)c2)c1CN1CCCC1	7.84
CN(Cc1ccccc1)Cc1nc2c(c(=O)n(C)c(=O)n2C)n1Cc1ccc(Cl)cc1	-30.1
Cc1cc(S(=O)(=O)N2CCOCC2)ccc1OCC(=O)Nc1cccc(C(F)(F)F)c1	19.8
Cc1cc(C)c(S(=O)(=O)c2ccccc2C)c(OCCN(C)C)n1	-20.2
Cc1cccc2sc(N(CCCN(C)C)C(=O)CN3C(=O)c4ccccc4C3=O)nc12.Cl	-11.2
COC(CNC(=O)[C@H](CSCc1ccccc1)N1Cc2ccccc2C1=O)OC	-3.49
CCOC(=O)c1[nH]c2cc3c(cc2c1NC(=O)CN1CCc2ccccc2C1)OCO3	-0.934
O=C(O)C1CCCCC1C(=O)Nc1cc(Cl)ccc1Cl (centres unmarked)	10.3
CCOC(=O)c1c(O)c2ccccc2oc1=O	-18.7
O=C(COC(=O)c1cc(S(=O)(=O)N2CCOCC2)cs1)c1ccccc1	-0.734
CS(=O)(=O)c1ccc(NC(=O)c2cccc(-n3cnnn3)c2)cc1	12.1
Cc1nn2c(-c3cccc(NC(=O)CSc4nc5ccccc5o4)c3)nnc2c2ccccc12	-70.8
COc1ccc(/C=N/NC(=O)c2nn(C)cc2Br)cc1CSCc1ccco1	-50.6
